PAFAH1B3 inh: inhibitors of human PAFAH1B3; Q15102; recombinant PAFAH1B3, FP-rhodamine probe, fluorescence polarization; 340,000 compounds, 0.28% hits; inhibition, % at 3.39 µM;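 active = inhibition above the screen-wide average of all tested compounds plus 3 SD, cut at about 25% in these data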;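 note: 0% = enzyme with DMSO only and 100% = wells lacking PAFAH1B3 protein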
Target sequence (Q15102 whole entry, looked up): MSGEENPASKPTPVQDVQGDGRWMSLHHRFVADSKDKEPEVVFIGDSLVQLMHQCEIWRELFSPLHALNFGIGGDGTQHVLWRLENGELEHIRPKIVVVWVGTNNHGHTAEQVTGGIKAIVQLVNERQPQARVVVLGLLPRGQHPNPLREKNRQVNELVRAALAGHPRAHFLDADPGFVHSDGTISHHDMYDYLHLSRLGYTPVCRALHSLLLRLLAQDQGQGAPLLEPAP
ZTA DNA inh: counter-screen for EBNA-1 inhibitors: inhibitors of Epstein-Barr virus ZTA | inhibition, % at 11 µM | ZTA-DNA binding, fluorescence polarization | P03206 | 320,000 compounds, 0.15% hits; in the data active = inhibition above about 33%
Target sequence (P03206 whole entry, looked up): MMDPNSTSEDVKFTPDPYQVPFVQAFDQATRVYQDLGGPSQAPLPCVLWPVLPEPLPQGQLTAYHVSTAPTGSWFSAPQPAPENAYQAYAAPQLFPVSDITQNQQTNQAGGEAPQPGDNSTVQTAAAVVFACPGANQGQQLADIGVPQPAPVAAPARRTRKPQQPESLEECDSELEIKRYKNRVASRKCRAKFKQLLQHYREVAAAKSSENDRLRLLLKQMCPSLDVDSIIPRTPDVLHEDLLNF
PAFAH1B2 inh: PAFAH1B2 (human) inhibition | P68402 | recombinant PAFAH1B2, FP-rhodamine activity probe, fluorescence polarization | inhibition, % at 3.39 µM | 340,000 compounds, 1.2% hits | AID 492953;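 active = inhibition above the mean of all tested compounds plus 3 SD, cut at about 24% in these data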;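 note: 0% = enzyme with DMSO and 100% = wells lacking PAFAH1B2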
Target sequence (P68402 whole entry, looked up): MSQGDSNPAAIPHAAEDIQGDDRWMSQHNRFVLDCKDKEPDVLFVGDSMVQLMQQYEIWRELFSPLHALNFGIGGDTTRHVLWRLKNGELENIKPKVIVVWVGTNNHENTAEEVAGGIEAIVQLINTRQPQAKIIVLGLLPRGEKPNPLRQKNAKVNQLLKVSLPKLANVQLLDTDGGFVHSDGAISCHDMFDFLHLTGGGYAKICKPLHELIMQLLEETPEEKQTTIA
PAFAH2 inh: PAFAH2 (human) inhibition; Q99487; recombinant PAFAH2, FP-rhodamine activity probe, fluorescence polarization; inhibition, % at 3.39 µM; 340,000 compounds, 0.99% hits; AID 492956;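 active = inhibition above the mean over all tested compounds plus 3 SD, cut at about 30% in these data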;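 note: inhibitors block probe labeling of enzyme so polarization drops; 0% = enzyme with DMSO and 100% = wells lacking PAFAH2 protein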
EBNA-1 inh: blocks EBNA-1 binding to DNA | 300,000 compounds, 0.34% hits | EBNA-1 DNA binding, fluorescence polarization | AID 1950 | inhibition, % at 14.8 µM; in the data active = inhibition above about 28%
rCAG binder-1: r(CAG) repeat RNA binding. 370,000 compounds, 1.3% hits. inhibition, % at 3 µM. TO-PRO-1 dye displacement fluorescence;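 active = inhibition above the plate cutoff, the mean of all test compounds on that plate plus 3 SD, cut at about 35% in these data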;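 note: 0% = DMSO alone and 100% = 100 µM mitoxantrone as full dye displacement; higher means more dye released from RNA so lower well fluorescence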
PAFAH2 FP conf: PAFAH2 (human) inhibition, confirmed; shares compounds with PAFAH2 inh; recombinant PAFAH2, FP-rhodamine activity probe, fluorescence polarization; 2,300 compounds, 65% hits; inhibition, % at 3.39 µM; AID 493030;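 active = mean inhibition over three repeats above a set limit taken from the earlier primary screen, cut at about 30% in these data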;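 note: inhibitor blocks binding of rhodamine activity probe so polarization falls; 0% = enzyme with DMSO and 100% = wells lacking PAFAH2 protein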
PAFAH1B3 conf FP: PAFAH1B3 (human) inhibition, confirmed; shares compounds with PAFAH1B3 inh; 390 compounds, 30% hits; AID 493032; inhibition, % at 3.39 µM; recombinant PAFAH1B3, FP-Rh activity-based probe, fluorescence polarization;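 active = average inhibition over triplicate runs above the hit cutoff set in the earlier primary screen, cut at about 25% in these data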;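 note: 0% = enzyme with DMSO and 100% = wells lacking PAFAH1B3 protein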
rCAG binder conf: r(CAG) RNA repeat binding, confirmation | shares compounds with rCAG binder-1 | TO-PRO-1 dye displacement fluorescence | inhibition, % at 3 µM | 4,300 compounds, 70% hits | AID 652065;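 active = inhibition above a per-plate cutoff, the mean inhibition of sample wells plus 3 SD, cut at about 35% in these data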;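 note: loss of TO-PRO-1 fluorescence as compound displaces dye from 1x1 AA loop RNA; 0% = DMSO only wells and 100% = 100 µM mitoxantrone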
dCAG dye counter: DNA CAG dye complex inhibition counter-screen; shares compounds with rCAG binder-1; d(CAG) DNA oligo TO-PRO-1 dye displacement, fluorescence; inhibition, % at 3 µM; 4,300 compounds, 94% hits; AID 652068;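 active = inhibition above its plate's cutoff, the mean test-well inhibition plus 3 SD, cut at about 4.8% in these data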;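 note: 0% = DNA dye mix with DMSO and 100% = 100 µM mitoxantrone; hits displace the dye from DNA and so lower well fluorescence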
DNA CAG DR: disrupts DNA CAG TO-PRO-1 complex in dose response; shares compounds with rCAG binder-1; IC50, µM; DNA CAG/GTC duplex TO-PRO-1 dye displacement fluorescence; 250 compounds, 20% hits; in the data active = IC50 below about 10 µM
dCAG DNA bind: counter-screen for rCAG binders: DNA CAG TO-PRO-1 complex inhibitors, late stage; d(CAG) DNA duplex TO-PRO-1 dye displacement, fluorescence; shares compounds with rCAG binder-1; IC50, µM; 30 compounds, 80% hits
rCAG binder-2: r(CAG) repeat RNA binding, TO-PRO-1 displacement | 30 compounds, 100% hits | IC50, µM | shares compounds with rCAG binder-1 | AID 720651 | r(CAG) RNA TO-PRO-1 dye displacement, fluorescence
* hit, by the source's call; i = inactive; x = no result given; ! = not active in a repeat. Shown are actives, neighbours in structure and some others; about 2.9% of the full set was active somewhere. Unless noted, the rule behind the calls is not given here.

SMILES	PAFAH1B3 inh	ZTA DNA inh	PAFAH1B2 inh	PAFAH2 inh	EBNA-1 inh	rCAG binder-1	PAFAH1B3 conf FP	others
CC1=C(C#N)c2nc(N)c(C#N)c(C)c2/C1=C\c1ccc(-c2ccccc2C(=O)O)o1	22	x	14	32*	x	46*	x	PAFAH2 FP conf=20;rCAG binder conf=69*;dCAG dye counter=32*;DNA CAG DR=i;dCAG DNA bind=2.8*;rCAG binder-2=1.1*
CC1OC(CC(=O)O)CC2=C1C(=O)c1c(O)cccc1C2=O (stereo not drawn)	53*	x	13	14	x	12	22
COCCNC(=S)Nc1ccc2nsnc2c1	69*	-2	19	20	-2	2	4
CC(C)NC(=O)C1(C)CN(S(C)(=O)=O)CC(=O)N1CCCn1ccnc1 (stereo not drawn)	x	x	x	x	x	0	x
O=C(O)c1ccc(NC2=C(N3CCOCC3)C(=O)c3ccccc3C2=O)cc1	27*	12	8	11	1	1	13
COc1ccc(C(=O)C[n+]2ccccc2/C=N/O)cc1	26*	6	5	8	-13	0	18
Cc1c(OCC(=O)N[C@@H](Cc2c[nH]c3ccccc23)C(=O)O)ccc2c1oc(=O)c1ccccc12	8	3	18	3	4	15	x
CC(OC(=O)c1ccc(O)cc1)C(=O)Nc1cc(C(F)(F)F)ccc1Cl (stereo not drawn)	1	-1	4	-2	-1	2	x
Cc1ccc(C2C(C(=O)c3cc4ccccc4o3)=C(O)C(=O)N2c2cc(C)on2)cc1 (stereo not drawn)	2	3	6	18	-4	20	x
Cc1ccccc1NS(=O)(=O)c1cc(C(=O)NCCC2=CCCCC2)ccc1C	-5	11	18	16	9	0	x
Cc1[nH][nH]c(=O)c1C(c1ccc(-c2cccc(Cl)c2)o1)c1c(C)[nH][nH]c1=O	46*	11	13	18	4	x	19
O=C(O)CCCCCCCCCCCNC(=O)NC12CC3CC(CC(C3)C1)C2	26*	-4	4	0	x	1	6
O=C(Cn1cc(COc2ccccc2C(F)(F)F)nn1)c1ccc(O)cc1	15	x	5	3	x	5	x
O=[N+]([O-])c1cc(Br)c(O)c(/C=N/Nc2nnnn2-c2cccc3ccccc23)c1	21	19	18	35*	3	92*	x	PAFAH2 FP conf=24;rCAG binder conf=89*;dCAG dye counter=63*
O=c1c2cccc3c2c(nn1CN1CCOCC1)-c1ccccc1-3	26*	-4	8	7	9	x	36*
CCCCN1CC[C@@H](C)Oc2cc(Br)ccc2S1(=O)=O	x	x	x	x	x	1	x
COC(=O)CCC(=O)OC1(C)C(=O)C2=CN(CCc3ccccn3)C(c3ccc(OC)cc3)=CC2=C(Br)C1=O (stereo not drawn)	30*	-35	1	13	-8	x	4
CC(=O)c1sc2nc(-c3ccco3)ccc2c1N	x	-18	x	x	-8	35	x
CC(=O)C1=C(O)C(=O)N(c2cc(C(C)(C)C)on2)C1c1ccc(Br)cc1 (stereo not drawn)	7	4	14	34*	-5	47*	x	PAFAH2 FP conf=23;rCAG binder conf=46*;dCAG dye counter=13*;DNA CAG DR=i
CC1(NC(=O)c2cc(Cl)nc3ccccc23)CCS(=O)(=O)C1 (stereo not drawn)	35*	-4	3	5	x	10	9
C=CCOc1ccc(Br)cc1/C=C1/SC(=Nc2ccc(C(=O)O)cc2)NC1=O	31*	x	10	0	x	13	21
Cc1cc2cc(CNC(=O)Nc3ccccc3)ccc2n1C	30*	5	5	4	3	9	8
CCOC(=O)c1c(C)oc2c1C(=O)c1ccccc1C2=O	30*	-7	11	5	-2	1	23
CCc1cc(/C(Cc2csc(C)n2)=N/O)c(O)cc1O	29*	4	13	8	-7	-1	23
CCOC(=O)c1ccc(NC(=O)C2COc3ccccc3O2)cc1 (stereo not drawn)	6	20	0	2	12	1	x
SMILES	PAFAH1B3 inh	ZTA DNA inh	PAFAH1B2 inh	PAFAH2 inh	EBNA-1 inh	rCAG binder-1	PAFAH1B3 conf FP	others
N#C/C(=C\c1c(Cl)cccc1Cl)c1nc2ccccc2[nH]1	0	-4	0	1	-11	-1	x
CCOc1ccccc1/C=C\c1nc(O)c([N+](=O)[O-])c(=O)[nH]1	28*	14	5	-5	5	3	19
COC(=O)[C@]12C[C@H](CC(=O)NCCCCc3ccccc3)C(=O)N(CCc3ccc(OC)c(OC)c3)C1=C[C@H](C1CCCC1)O[C@@H]2C	x	x	x	x	x	8	x
COc1cc(C)ccc1S(=O)(=O)NC(=O)C1(C)CCN1C(=O)Cc1ccc(C(C)(C)C)cc1 (stereo not drawn)	x	x	x	x	x	28	x
O=C(CN1C(=O)S/C(=C\c2ccccc2)C1=O)Nc1cc([N+](=O)[O-])ccc1O	15	7	16	57*	13	80*	x	PAFAH2 FP conf=43*;rCAG binder conf=61*;dCAG dye counter=24*
O=c1oc(-c2ccc(O)c(O)c2)cc2cc(O)cc(O)c12	28*	x	3	8	x	16	28*
COc1ccc(S[C@]2(C(=O)N(C)C)CC(=O)N[C@@H]2c2ccc(OC)cc2)cc1	x	x	x	x	x	5	x
CC(O)(c1ccccc1)C(C(c1ccccc1)N1CCOCC1)N1CCOCC1 (stereo not drawn)	6	x	1	1	x	-1	x
O=C(CSc1cn[nH]n1)Nc1cccc(C(F)(F)F)c1	0	21	2	2	0	2	x
COc1cc2c(C#N)c(N3CCCC3)nc(N)c2c(N)n1	43*!	-7	10	12	3	14	11
COc1ccccc1CNC(=O)COC(=O)c1cc(-c2ccco2)nc2ccccc12	16	9	-3	33*	0	41*	x	PAFAH2 FP conf=9;rCAG binder conf=31;dCAG dye counter=17*
Cc1cc2cc(CNC(=O)C(C)Oc3ccccc3)ccc2n1C (stereo not drawn)	7	-5	2	4	-16	-1	x
C[C@H]1C2CC(OC(=O)Nc3ccc4c(c3)OCO4)C(C2)[C@H]2CCCCN21 (stereo partly drawn)	x	x	x	x	x	0	x
CCOc1ccc(CNc2ccc(N3CCN(Cc4ccccc4)CC3)cc2)cc1	11	-8	-4	-3	-7	-6	x
COC(=O)N1C[C@H](OCc2cn(-c3ccc(OC)cc3)nn2)[C@H]2C[C@@H]1c1ccccc1O2	x	x	x	x	x	-1	x
Cn1c2c(c3ccccc31)CCSC2=O	26*	3	3	-6	7	3	24
CN(C(=O)COC(=O)c1ccc(Cl)c(S(=O)(=O)N2CCCCCC2)c1)C1CCS(=O)(=O)C1 (stereo not drawn)	2	x	3	4	x	0	x

Bioassay records as filed in PubChem.
